Laboratory results taken from PubChem BioAssay.

Assay: TLR3 IRF3 reporter activation blockers – cell-based, poly I:C stimulus, luciferase, 10K MLSCN set, primary screen (AID 602277)
Conditions: HEK293-TLR3 RL24 IRF3 luciferase reporter, at 10 µM, stronger effect = higher value;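 active = inhibition of the reporter signal at or above 50%; inactive = inhibition below 50%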

inhibition, inactive:
CS(=O)(=O)Nc1ccc(C(=O)NCCc2ccccc2)cc1 -40.3%
Cc1ccc(S(=O)(=O)NCCC(=O)OCn2nnc3ccccc3c2=O)cc1 28%
O=C(N1CCOCC1)N1CCC(NC(=O)C23CC4CC(CC(C4)C2)C3)CC1 21.8%
COc1ccc(C(=O)N2CCOCC2)cc1Br -3.39%
Cc1ccc(S(=O)(=O)CCc2nnc(NC(=O)c3cnccn3)s2)cc1 22.5%
O=C(C1CCN(S(=O)(=O)Cc2ccccc2)CC1)N1CCN(c2ncccn2)CC1 -4.47%
COc1ccc(C2CC(=O)c3c(C)nc(N4CCN(c5ccccc5)CC4)nc3C2)cc1 (stereo unspecified) -8.5%
Nc1nonc1C(=O)NCCNCc1cc(Br)ccc1OCc1ccccc1F -30.4%
CCCCN(CC)S(=O)(=O)c1ccc2c(c1)CCCN2C(C)=O 6.93%
Cc1c(Cc2ccccc2)sc(N)c1C(N)=O 10.8%
CCOC(=O)N1CCN(c2cc3nccnc3cc2F)CC1 -18.8%
N#Cc1nc(COc2ccccc2)oc1NCCN1CCOCC1 2.82%
O=C(Nc1ccccc1)N1C(=O)C2(OCCO2)c2ccccc21 7.78%
CCOC(=O)C1CCCN(C(=O)c2cc3c(C)nc4ccccc4c3o2)C1 (stereo unspecified) 5.32%
CC12C(=O)N(CCC(=O)O)C(=O)C1C1C=CC2C1 (stereo unspecified) 21.9%
CCCC(=O)N1CCN(c2ccc(NC(=O)c3ccc(Br)o3)cc2)CC1 -42.4%
